Test results as given in PubChem BioAssay.
Activity calls are given as the source filed them.

How the values were obtained:
[1] = tested on: Plasmodium falciparum Sir2 (PF13_0152, Sir2A); assay: Plasmodium falciparum Sir2A binding compounds – biochemical, small-molecule microarray, 635 nm fluorescence, primary screen (AID 1098); details: fluorescence 635 nm, higher = more signal;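 further: score merges spot fluorescence intensity with its signal-to-noise ratio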
[2] = probe aDKK1 binding to arrayed compounds – biochemical, biotinylated probe, 635/667 nm fluorescence, primary screen (AID 1099); details: small-molecule microarray, higher = more signal;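 further: score merges 667nm spot fluorescence with signal to noise across triplicate slides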
[3] = probe aCHRDL2 binding to arrayed compounds – biochemical, biotinylated probe, 635/667 nm fluorescence, primary screen (AID 1100); details: small-molecule microarray, higher = more signal
[4] = change in splice reporter luminescence, either direction, cell-based, HEK293, spliceosome inhibition project, primary screen (AID 1101); details: HEK293 splicing luciferase reporter, 24 h, higher = more signal, called active from +8 up or from −8 down;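 further: HEK293 cells carrying a splicing-competent luciferase reporter gene; test concentration not given here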
[5] = target: Fibroblast growth factor 10 (Homo sapiens) (UniProt O15520); assay: compounds binding fibroblast growth factor 10 – biochemical, small-molecule microarray, 635 nm fluorescence, primary screen (AID 1102); details: FGF10 binding, fluorescence 635 nm, higher = more signal
Sequence of Fibroblast growth factor 10 (Homo sapiens) (O15520 whole entry, looked up): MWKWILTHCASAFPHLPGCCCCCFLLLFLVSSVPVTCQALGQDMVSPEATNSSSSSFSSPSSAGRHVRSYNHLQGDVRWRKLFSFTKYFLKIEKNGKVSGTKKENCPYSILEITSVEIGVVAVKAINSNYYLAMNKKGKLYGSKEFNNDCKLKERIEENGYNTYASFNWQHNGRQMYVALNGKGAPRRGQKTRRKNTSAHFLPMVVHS

[6] = tested on: glycogen synthase kinase-3 (GSK3A per assay name; protocol says GSK3B); assay: compounds binding glycogen synthase kinase-3 – biochemical, small-molecule microarray, 635 nm fluorescence, GSK3A, primary screen (AID 1103); details: fluorescence 635 nm, higher = more signal; further: the record names both GSK3A and GSK3B
[7] = target: Epidermal growth factor receptor (Homo sapiens) (UniProt P00533); assay: compounds binding epidermal growth factor receptor – biochemical, small-molecule microarray, 635 nm fluorescence, primary screen (AID 1104); details: EGFR binding, higher = more signal;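 further: score merges 667 nm emission intensity with spot signal to noise over triplicate slides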
Sequence of Epidermal growth factor receptor (Homo sapiens) (P00533 whole entry, looked up): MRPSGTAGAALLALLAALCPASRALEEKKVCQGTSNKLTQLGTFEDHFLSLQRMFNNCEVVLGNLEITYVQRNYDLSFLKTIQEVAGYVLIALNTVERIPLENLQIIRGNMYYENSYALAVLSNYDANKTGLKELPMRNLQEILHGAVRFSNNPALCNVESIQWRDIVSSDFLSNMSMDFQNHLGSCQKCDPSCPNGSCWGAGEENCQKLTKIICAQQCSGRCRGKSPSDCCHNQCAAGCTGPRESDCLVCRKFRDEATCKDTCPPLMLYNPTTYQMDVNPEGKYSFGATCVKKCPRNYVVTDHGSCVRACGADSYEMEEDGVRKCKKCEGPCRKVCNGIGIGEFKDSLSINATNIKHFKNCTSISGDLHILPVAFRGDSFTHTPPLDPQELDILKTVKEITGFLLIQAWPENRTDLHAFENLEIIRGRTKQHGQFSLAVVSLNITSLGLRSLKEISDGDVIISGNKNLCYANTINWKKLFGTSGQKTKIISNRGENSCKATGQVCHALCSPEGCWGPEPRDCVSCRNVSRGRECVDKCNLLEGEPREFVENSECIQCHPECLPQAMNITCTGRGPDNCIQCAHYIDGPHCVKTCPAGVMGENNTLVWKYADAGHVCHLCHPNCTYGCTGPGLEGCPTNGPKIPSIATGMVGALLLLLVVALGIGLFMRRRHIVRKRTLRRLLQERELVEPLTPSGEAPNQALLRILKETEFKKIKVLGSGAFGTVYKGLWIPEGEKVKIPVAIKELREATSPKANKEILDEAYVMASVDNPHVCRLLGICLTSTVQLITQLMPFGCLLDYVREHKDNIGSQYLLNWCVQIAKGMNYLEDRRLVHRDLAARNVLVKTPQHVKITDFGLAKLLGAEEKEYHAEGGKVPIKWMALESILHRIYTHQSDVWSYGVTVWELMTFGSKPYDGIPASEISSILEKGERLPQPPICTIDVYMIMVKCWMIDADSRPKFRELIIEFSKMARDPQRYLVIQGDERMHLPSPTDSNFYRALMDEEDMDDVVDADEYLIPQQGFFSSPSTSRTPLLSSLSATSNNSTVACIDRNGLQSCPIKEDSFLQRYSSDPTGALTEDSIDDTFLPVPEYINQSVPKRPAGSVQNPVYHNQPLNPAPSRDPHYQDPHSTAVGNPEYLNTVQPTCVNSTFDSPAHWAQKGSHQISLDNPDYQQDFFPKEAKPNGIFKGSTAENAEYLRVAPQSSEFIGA

[8] = target: Follistatin-related protein 3 (Homo sapiens) (UniProt O95633); assay: compounds binding follistatin-related protein 3 – biochemical, small-molecule microarray, 635 nm fluorescence, primary screen (AID 1105); details: FSTL3 binding, higher = more signal;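 further: score merges emission near 667 nm and signal to noise per printed spot across three slides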
Sequence of Follistatin-related protein 3 (Homo sapiens) (O95633 whole entry, looked up): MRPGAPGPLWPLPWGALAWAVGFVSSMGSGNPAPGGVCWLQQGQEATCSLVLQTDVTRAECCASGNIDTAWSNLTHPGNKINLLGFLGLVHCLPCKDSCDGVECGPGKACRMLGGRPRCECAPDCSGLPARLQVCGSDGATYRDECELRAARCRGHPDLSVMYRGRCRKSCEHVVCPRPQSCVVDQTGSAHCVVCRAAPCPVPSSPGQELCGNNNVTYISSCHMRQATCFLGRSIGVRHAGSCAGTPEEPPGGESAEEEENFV

[9] = target: Dickkopf-related protein 1 (Homo sapiens) (UniProt O94907); assay: small molecules binding DKK1 protein – biochemical, small-molecule microarray, 635 nm fluorescence scan, primary screen (AID 1106); details: higher = more signal;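 further: score merges emission near 667 nm with signal to noise over three replicate slides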
Sequence of Dickkopf-related protein 1 (Homo sapiens) (O94907 whole entry, looked up): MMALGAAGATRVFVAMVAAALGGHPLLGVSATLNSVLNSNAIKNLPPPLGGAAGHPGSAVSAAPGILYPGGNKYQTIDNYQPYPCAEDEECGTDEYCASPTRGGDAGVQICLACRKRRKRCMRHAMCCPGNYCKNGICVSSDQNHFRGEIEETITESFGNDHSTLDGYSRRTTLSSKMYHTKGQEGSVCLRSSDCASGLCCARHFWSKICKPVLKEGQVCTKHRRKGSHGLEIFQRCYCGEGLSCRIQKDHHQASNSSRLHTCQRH

[10] = tested on: Inhibin beta A chain (activin A); assay: small molecules binding activin A – biochemical, small-molecule microarray, 635 nm fluorescence scan, primary screen (AID 1107); details: INHBA, higher = more signal;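 further: mouse activin A protein probed at 4.33 µg/mL on printed slides; score merges bound-protein fluorescence near 667 nm with spot signal-to-noise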
[11] = tested on: Human papillomavirus type 1a protein E7 (residues 44-93); assay: small molecules binding HPV E7 44-93 – biochemical, small-molecule microarray, residues 44-93, 635 nm fluorescence, primary screen (AID 1108); details: fluorescence 635 nm, higher = more signal;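 further: E7 fragment applied at 1 µg/mL in TBST for 1 h at 4 C; score combines spot fluorescence with its signal to noise ratio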
[12] = hepatitis C replication reporter changes, two-sided – Huh7 cells, luciferase reporter, HCV replication inhibitor project, primary screen (AID 1109); details: Huh7 HCV replicon luciferase reporter, 48 h; higher = more signal;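 further: huh7 hepatoma cells harbouring a luciferase neomycin HCV replicon reporter; luciferase luminescence as measure of HCV replicon replication; test concentration not given here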
[13] = target: Left-right determination factor 2 (Homo sapiens) (UniProt O00292); assay: small molecules binding LEFTY2 protein – biochemical, small-molecule microarray, 635 nm fluorescence scan, primary screen (AID 1110); details: higher = more signal
Sequence of Left-right determination factor 2 (Homo sapiens) (O00292 whole entry, looked up): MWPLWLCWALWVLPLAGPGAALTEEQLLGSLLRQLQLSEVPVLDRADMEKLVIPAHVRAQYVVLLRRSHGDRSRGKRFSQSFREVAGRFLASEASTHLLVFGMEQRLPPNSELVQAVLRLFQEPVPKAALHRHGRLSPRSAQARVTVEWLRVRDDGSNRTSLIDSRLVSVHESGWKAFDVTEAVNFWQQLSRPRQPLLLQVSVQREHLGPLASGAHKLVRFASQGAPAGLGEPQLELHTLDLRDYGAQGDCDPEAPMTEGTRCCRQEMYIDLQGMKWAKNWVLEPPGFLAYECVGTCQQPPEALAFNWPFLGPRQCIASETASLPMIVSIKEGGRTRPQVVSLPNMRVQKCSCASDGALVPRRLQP

[14] = target: Calmodulin-1 (Homo sapiens) (UniProt P0DP23); assay: small molecules binding calmodulin-1 with EGTA – biochemical, small-molecule microarray, Cy5-labelled CALM1, profiling panel (AID 1111); details: Cy5-CALM1 binding fluorescence, higher = more signal;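 further: labelled calmodulin applied in Tris saline Tween buffer holding calcium plus EGTA and DTT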
[15] = target: Calmodulin-1 (Homo sapiens) (UniProt P0DP23); assay: small molecules binding Ca-loaded calmodulin-1 – biochemical, small-molecule microarray, Cy5-labelled CALM1, plus calcium, artefact control for SMM control-protein annotation, profiling panel (AID 1112); details: Cy5-CALM1 binding fluorescence, higher = more signal;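 further: score merges spot fluorescence with signal to noise from triplicate slides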
[16] = probe aWnt5a binding to arrayed compounds – biochemical, biotinylated probe, 635/667 nm fluorescence, primary screen (AID 1113); details: small-molecule microarray, higher = more signal;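 further: score merges 667 nm fluorescence intensity with signal-to-noise per printed feature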
[17] = probe aShh binding to arrayed compounds – biochemical, biotinylated probe, 635/667 nm fluorescence, primary screen (AID 1114); details: small-molecule microarray, higher = more signal;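 further: probe is biotin-labelled aShh protein from a stem cell growth factor screen; measures binding of labelled protein to compounds printed on the slide; score merges feature fluorescence at 667 nm with signal-to-noise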
[18] = probe aNog binding to arrayed compounds – biochemical, biotinylated probe, 635/667 nm fluorescence, primary screen (AID 1115); details: small-molecule microarray, higher = more signal;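 further: probe is biotinylated aNog protein used at 0.15 µg/mL for 1 h at 4 C; z-score combines 667 nm fluorescence of each spot with its signal to noise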
[19] = target: Torsin-1A-interacting protein 1 (Homo sapiens) (UniProt Q5JTV8); assay: compound microarray binding of lysate hLAP1 – cell lysate, small-molecule microarray, COS7 lysate, 635/667 nm fluorescence, primary screen (AID 1116); details: 635 nm fluorescence, higher = more signal
Sequence of Torsin-1A-interacting protein 1 (Homo sapiens) (Q5JTV8 whole entry, looked up): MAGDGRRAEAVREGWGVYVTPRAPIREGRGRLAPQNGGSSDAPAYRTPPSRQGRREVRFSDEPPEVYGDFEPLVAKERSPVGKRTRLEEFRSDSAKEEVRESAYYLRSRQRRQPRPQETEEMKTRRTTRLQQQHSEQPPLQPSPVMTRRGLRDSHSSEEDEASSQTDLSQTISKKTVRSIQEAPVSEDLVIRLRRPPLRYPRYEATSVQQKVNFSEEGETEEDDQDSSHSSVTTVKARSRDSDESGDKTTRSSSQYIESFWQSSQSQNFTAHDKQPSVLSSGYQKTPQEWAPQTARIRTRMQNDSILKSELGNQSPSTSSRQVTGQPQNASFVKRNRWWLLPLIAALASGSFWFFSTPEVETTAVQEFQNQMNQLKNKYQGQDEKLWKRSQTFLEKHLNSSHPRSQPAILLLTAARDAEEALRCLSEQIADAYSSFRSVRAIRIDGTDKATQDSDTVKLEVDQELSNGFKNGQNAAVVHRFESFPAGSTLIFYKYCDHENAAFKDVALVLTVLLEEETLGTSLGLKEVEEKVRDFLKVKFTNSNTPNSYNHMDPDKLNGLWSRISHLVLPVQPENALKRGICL

[20] = target: Alpha-bungarotoxin (Bungarus multicinctus) (UniProt P60615); assay: compounds binding labelled alpha-BTX control protein – biochemical, small-molecule microarray, Alexa647 label, 635/667 nm fluorescence, artefact control for SMM control protein annotation, profiling panel (AID 1117); details: alpha-BTX-A647 binding fluorescence, higher = more signal
Sequence of Alpha-bungarotoxin (Bungarus multicinctus) (P60615 whole entry, looked up): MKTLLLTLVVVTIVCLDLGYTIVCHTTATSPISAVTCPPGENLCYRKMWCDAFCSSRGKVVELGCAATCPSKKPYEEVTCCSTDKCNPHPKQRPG

SMILES | composite z-score [1] | composite z-score [2] | composite z-score [3] | z-score [4] | composite z-score [5] | composite z-score [6] | composite z-score [7] | composite z-score [8] | composite z-score [9] | composite z-score [10] | composite z-score [11] | z-score [12] | composite z-score [13] | composite z-score [14] | composite z-score [15] | composite z-score [16] | composite z-score [17] | composite z-score [18] | composite z-score [19] | composite z-score [20]
NC(=O)NCC#Cc1ccc2c(c1)[C@]1(C(=O)N2)[C@H](c2ccc(OCCO)cc2)N2[C@H](c3ccccc3)[C@H](c3ccccc3)OC(=O)[C@H]2[C@@H]1C(=O)N1CCCCCCC1 | 1.72 | 2.51 | 1.17 | 0.238 (inactive) | 1.5 | 1.27 | 1.71 | 1.64 | 2.25 | 1.5 | 1.46 | -1.02 | 1.73 | 2.77 | 1.2 | 1.38 | 0.565 | 3.11 | 4.35 | 1.77
COC(=O)[C@@]1(Cc2ccc(F)cc2)[C@H]2c3cc(C(=O)N4CCCC4)n(Cc4ccccc4)c3C[C@H]2CN1C(=O)c1ccccc1 | 0.122 | 0.411 | 1.28 | -2.67 (inactive) | 0.674 | 0.376 | 0.231 | 0.761 | -0.401 | 0.628 | 1.07 | -2.41 | -0.253 | 1.98 | 0.666 | -0.0843 | -0.367 | -0.357 | 1.56 | 0.657
C[N+](C)(C)CCCCCCNC(=O)[C@@H]1C[C@@H]2C(=O)NCC(=O)N2[C@@H]1c1ccc(O)cc1 | 1.43 | -0.171 | 0.135 | 0.605 (inactive) | 0.963 | 0.657 | 0.0357 | 1.39 | 1.19 | 0.277 | 1.33 | 1.33 | 0.549 | 0.334 | -0.431 | -0.124 | -0.244 | -0.196 | 1.03 | 1.9
O=C1c2ccccc2C(=O)C2CC([C@H]3Oc4ccccc4S(=O)(=O)N4CCC[C@@H]34)=CCC12 (stereo not given in full) | -0.41 | -0.158 | -0.119 | -0.279 (inactive) | 0.0804 | 0.301 | 0.153 | -0.26 | 0.187 | 0.771 | -0.811 | -1.34 | 0.0197 | -0.488 | 0.184 | -0.124 | -0.0362 | -0.273 | 0.123 | 0.0404
CC(C)C(CO)N1C(=O)[C@@H]2[C@H]3C(=O)OCC=C[C@H]3OC23C=CCN(CCN2CCOCC2)C(=O)[C@@H]13 (stereo not given in full) | 1.15 | -0.385 | -0.538 | 0.653 (inactive) | -0.505 | -0.118 | -0.409 | 0.351 | 0.286 | 0.934 | -0.0831 | -0.911 | -0.0025 | -0.229 | -1.32 | -0.176 | -0.0709 | -0.0719 | -0.128 | 0.451
O=C1N(CCS(=O)(=O)c2ccccc2)Cc2ccccc2C[C@@]12COC(c1ccc(OCCCO)cc1)=N2 | 1.69 | 1.15 | 1.26 | 0.67 (inactive) | 1.07 | 1.29 | 0.847 | 1.3 | 0.628 | 1.32 | 1.08 | -2.31 | 0.906 | 0.303 | 0.87 | 0.0561 | -0.0858 | 0.618 | 1.56 | 2.33
COC(=O)C(CC#Cc1ccc2c(c1)[C@]1(C(=O)N2)[C@H](c2ccccc2OCCO)N2[C@H](c3ccccc3)[C@H](c3ccccc3)OC(=O)[C@H]2[C@@H]1C(=O)Nc1nc2ccccc2s1)C(=O)OC | 1.21 | -0.0226 | -0.0159 | -0.333 (inactive) | 1.3 | 1.21 | 0.312 | 0.806 | 0.171 | 0.245 | 1.41 | -2.02 | 0.397 | 0.973 | -0.196 | -0.0239 | 0.233 | -0.466 | 0.874 | 1.5
COCC1=C([C@H](O)CCc2ccccc2)[C@H](CO)[C@@H]2C(=O)N(C)C(=O)[C@@H]2C1 | -0.129 | -0.541 | -0.578 | 0.559 (inactive) | 0.397 | 0.189 | 0.456 | 0.0826 | 0.408 | 0.42 | -0.121 | 0.216 | 0.394 | -0.205 | -0.783 | -0.104 | -0.164 | -0.172 | 0.478 | -0.152
CCCc1cc2c(n1Cc1ccc(OC)cc1)C(C)C1CN(C(=O)c3ccccc3)C(C)(C(=O)OC)C21 (stereo not given) | 0.862 | 1.27 | 1.59 | -1.94 (inactive) | 0.303 | 0.482 | -0.409 | 0.324 | -1.71 | 1.43 | 0.247 | -2.16 | -0.307 | 2.6 | 1.42 | 0.157 | 0.686 | 1.26 | 2.19 | 2.52
CCCNC(=O)[C@@]1(Sc2ccc(C)cc2)CC(=O)N(Cc2ccccc2)[C@@H]1c1ccc(CO)cc1I | 0.523 | 0.806 | 0.484 | -0.494 (inactive) | 0.559 | 0.108 | 0.183 | 0.942 | 0.353 | 1.47 | 1.17 | -2.64 | -0.045 | -0.296 | 0.143 | -0.0758 | -0.1 | 0.225 | 0.285 | 1.19
COC(=O)[C@@]1(Cc2ccccc2)[C@H]2c3cc(C(=O)N(C)C)n(Cc4ccccn4)c3C[C@H]2CN1C(=O)c1ccccc1 | 1.57 | 1.44 | 1.37 | -1.58 (inactive) | 0.548 | 0.225 | -0.805 | 0.155 | -1.09 | 0.46 | -0.271 | -0.903 | -0.0545 | 1.92 | 1.35 | 0.241 | -0.0849 | 0.85 | 1.77 | 0.94
C=CCNC(=O)[C@H]1[C@@H]2C(=O)O[C@@H](c3ccccc3)[C@@H](c3ccccc3)N2[C@@H](c2ccc(OCCO)cc2)[C@]12C(=O)N(C(=O)OCCOC)c1ccc(C#CC3=CCCCC3)cc12 | 1.39 | 0.0825 | -0.0093 | -1.98 (inactive) | 1.17 | 1.31 | 0.475 | 1.11 | 0.522 | 0.373 | -0.192 | -1.94 | 0.652 | 1.28 | 0.171 | 0.0243 | 0.0141 | -0.038 | 2.23 | 2.5
C/C=C/[C@@H](CCn1cc([C@H](O)c2ccccc2)nn1)[Si](C)(C)c1ccc(OC)cc1 | 1.53 | -0.414 | 0.476 | -0.406 (inactive) | -0.71 | -0.507 | -0.849 | -0.748 | -0.0219 | 0.0838 | 0.434 | -2.6 | -1.32 | -1.34 | -1.35 | -0.012 | 0.0639 | -0.738 | 0.834 | 0.478
CC(C)CNC(=O)[C@@]1(c2ccc([N+](=O)[O-])cc2)CC(=O)N(C(C)C)[C@@H]1c1ccc(CO)cc1 | 0.832 | -0.258 | 1.08 | -0.372 (inactive) | -1 | -1.02 | -0.362 | -0.129 | -1.59 | 0.07 | 0.212 | -0.687 | -1.53 | -0.505 | 0.739 | -0.12 | -0.0738 | -0.428 | -0.534 | -0.186
